Test results from PubChem BioAssay AID602313 (National Center for Advancing Translational Sciences (NCATS), 2012).
The campaign covered roughly 390,000 compounds. About 760 (0.19%) were called active. Not shown: some 3% with an inconclusive outcome. Calls come from the whole dose curve; as a rule, active = well fitted inhibition curve with a large enough effect; inconclusive = small, poorly fitted or top-dose-only effect; inactive = flat fitted curve, though single readings scatter. Shown is part of a subset that was picked to be rich in actives.

Experiment: qHTS for Inhibitors of Vif-A3F Interactions: qHTS; note: nearly all actives have a fitted effect of over 65% in size; for activity, negative = active: % of control where 0% means no effect
Conditions: HeLa A3F-eYFP + Vif (tagged APOBEC3F with the HIV-1 protein that degrades it), YFP fluorescence increase; series mostly up to 46.1 µM; activity, negative = active: at the top concentration
Excerpt: The recent discovery and characterization of host restriction factors, which provide a potent defense to invading retroviruses, has provided new targets for antiviral drug development. APOBEC3G (A3G) and APOBEC3F (A3F) are potent cytidine deaminases that block HIV-1 replication; HIV-1 expresses the Vif protein, which counteracts A3G and A3F by binding to them and inducing their proteasomal degradation. The Vif-A3G and Vif-A3F interactions provide two potential targets for development of small molecules which can interfere with the ability of Vif to degrade A3G or A3F. […] To identify inhibitors that can interfere with Vif mediated degradation of A3G and A3F, we have developed Hela cell lines that stably express A3G or A3F tagged with eYFP at the C-terminal end (A3G-eYFP or A3F-eYFP, respectively) and Vif. In the absence of an inhibitor, Vif induces degradation of A3G-eYFP and A3F-eYFP, and the cells are not fluorescent. In the presence of an inhibitor, it is expected that Vif will be unable to degrade A3G-eYFP and/or A3F-eYFP, resulting in an increase in yellow fluorescence. In this assays Vif A3F was screened against the Molecular Library Small Molecule Repository (MLSMR). NIH Chemical Genomics Center [NCGC] NIH Molecular Libraries Probe Centers Network [MLPCN] MLPCN Grant: MH093245 Assay Submitter (PI): Vinay Pathak, National Cancer Institute
5 uL of 700 cells/well of A3F-YFP cells are dispensed into black, clear bottom plates. The plates are incubated overnight at 37 deg C. 23 nL of compounds are added by pintool. The plates are incubated overnight at 37 deg C and then read on the TTP Acumen (Ex 488/ Em 500-530).
Potency is the fitted concentration of half-maximal effect.

activity, negative = active, inactive:
CCOc1ccc(/C=C(\C#N)c2nc3ccccc3c(=O)[nH]2)cc1OC -2.28%
CCN(Cc1ccccc1)C(=O)c1cn(-c2cccc(OC)c2)c(=O)c2ccccc12 5.04%
O=C(CCS(=O)(=O)c1ccccc1)N(Cc1cccnc1)c1nc2c(F)cccc2s1 -3.73%
Cn1c(SCC(=O)N2CCCc3ccccc32)nc2ccccc2c1=O 2.28%
COC(=O)c1ccccc1NC(=O)c1ccc(COc2ccccc2Cl)o1 -1.37%
Cc1ccc2nc(/C(C#N)=C/c3ccccc3F)[nH]c2c1 -13.6%
O=C(Nc1ccccc1F)C(c1ccccc1)N1Cc2ccccc2C1=O (stereo not given) -3.86%
CCOC(=O)c1cccc(NC(=O)c2cc(CN3CCCC3)on2)c1 1.99%
Cc1ccc(N2CC(C(=O)Nc3ccc(N(C)C)cc3)CC2=O)cc1Cl (stereo not given) -7%
Cc1ccc(-c2noc(-c3nnn(-c4cccc(C(F)(F)F)c4)c3N)n2)cc1 4.22%
COc1ccc(/C=C/c2nc(C#N)c(NCc3ccc(F)cc3)o2)cc1OC -0.36%
Cn1c(C(=O)Nc2cccc(C(F)(F)F)c2)cc2c(=O)n3ccccc3nc21 1.82%
C=CCNC(=S)N/N=C/c1ccc(C)s1 -16.6%
CCN(CCCNC(=O)CSc1cc(=O)n(C)c2cc(Cl)ccc12)c1cccc(C)c1 -6.36%
CC(C)c1ccc(NC(=O)c2ccc(Cn3nc(N4CCN(c5ccccc5)CC4)ccc3=O)o2)cc1 0.981%
Cc1ccc2nc(COc3ccccc3NC(=O)Nc3ccc(F)c(Cl)c3)cc(=O)n2c1 -8.67%
Cc1ccc(Cn2c(CCCNC(=O)C3CCCCC3)nc3ccccc32)cc1 0.0414%
O=C(NCCc1csc(-c2ccc(C(F)(F)F)cc2)n1)C(=O)Nc1ccc(F)c(Cl)c1 0.643%
Cn1ccc2cc(S(=O)(=O)N3CCCC(C(=O)NCc4ccccc4F)C3)ccc21 (stereo not given) 4.17%
CC1Cn2c(nnc2-c2cccs2)S1 (stereo not given) -0.767%
COC(=O)c1c(NC(=O)c2cc(=O)c3c(C)cc(C)cc3o2)sc2c1CCCC2 -0.264%
CCN(CCCNC(=O)c1cc2cc3cc(OC)ccc3nc2s1)c1ccccc1 0.248%
COc1cc(NC(=O)Cn2c(=O)n(Cc3ccco3)c(=O)c3oc4ccccc4c32)cc(OC)c1 0.129%
CCOc1ccccc1N(C)C(=O)c1cc2c(s1)-c1ccccc1OC2 -6.36%
COc1ccccc1NC(=O)CSc1oc(-c2ccco2)nc1S(=O)(=O)c1ccc(Br)cc1 2.73%
COc1ccc(NC(=O)c2cnc(Nc3ccc(C)c(Cl)c3)c3ccccc23)cc1OC 1.11%
Cc1ccc(NC2=C(c3ccc(C(F)(F)F)cc3)C(=O)c3ccccc32)cc1F -3.21%
Cc1cc(C)cc(NS(=O)(=O)c2cc3c(cc2C)NC(=O)CO3)c1 3.35%
Cc1ccc(CNC(=O)c2ccccc2CCc2ccccc2)cc1 -11%
Cc1ncc(CO)c(/C=N/NC(=O)c2cccc(S(=O)(=O)N3CCCC3)c2)c1O 5.89%
CCCn1c(=N)c(C(=O)NCc2ccccc2)cc2c(=O)n3cccc(C)c3nc21 -5.4%
CC(=O)N/C(=N/c1nc(C)cc(C)n1)Nc1ccc(F)cc1F -7.66%
CCOc1ccc(NC(=O)c2c(NC(=O)Cc3ccccc3)sc3c2CCCCC3)cc1 -13.9%
O=C(NCc1ccco1)C1CCCN(S(=O)(=O)c2cccc3nonc23)C1 (stereo not given) 1.03%
O=[N+]([O-])c1cc(S(=O)(=O)Nc2cccc(Cl)c2)ccc1N=Nc1c(O)[nH]c2ccccc12 -9.21%
COc1ccc2c(c1)c(=O)c(S(=O)(=O)c1ccc(F)cc1)cn2CC(=O)Nc1ccc(C)cc1C -6.93%
CCCCN(CC)C(=O)c1c[nH]c2ccc(S(=O)(=O)Nc3cccc(OC)c3)cc2c1=O -7.41%
Cc1cccc(-c2nnc(SCC(=O)N3CCCc4ccccc43)o2)c1 4.4%
CCCCn1c(=O)c2oc3ccccc3c2n(CC(=O)Nc2ccccc2OC)c1=O -15.2%
COCCNc1nc(-c2ccccc2)nc2c1oc1ccccc12 -39.4%
O=C(Nc1cccc2c1N(C(=O)c1ccco1)CCC2)c1ccco1 -2.72%

Potency, active:
CC1=CC(C)(C)Nc2ccc(OC(=O)CN3C(=O)C4CCCCC4C3=O)cc21 (stereo not given) 31.6 µM
Cc1ccc(N=Cc2c(O)n(-c3nccs3)c(=O)c3ccccc23)c(C)c1 25.1 µM
COc1ccc(-c2nc3cnccn3c2NC2CCCCC2)cc1-c1cccc(Cl)c1 22.4 µM
Cc1ccc(CNC(=O)c2cccc3c2C(=O)c2ccc(N4CCC(C)CC4)cc2S3(=O)=O)cc1 12.6 µM
CCn1c(/C=C/c2ccc([N+](=O)[O-])o2)nc2ccccc2c1=O 22.4 µM
C[n+]1ccc(/C=C/c2c[nH]c3ccccc23)cc1 10 µM
CCCCn1c(N)c(N(CCC(C)C)C(=O)c2ccc([N+](=O)[O-])o2)c(=O)[nH]c1=O 10 µM
COC(=O)c1cnc(Nc2cc(C)ccc2OC)c2ccccc12 31.6 µM
Oc1[nH]c2ccccc2c1N=Nc1c(F)c(F)c(F)c(F)c1F 25.1 µM
